For 153 variants, enrichment ratio results are on record in a collection of fitness landscapes (doi:10.1126/science.1257360).

The full ranking holds about 140,000 sequences; the median of “enrichment ratio after two sorts for PhoP signalling” is about 0, and the highest 2% start at about 11. Many of the other results were omitted from the sample, so the highest values are more common in it than they were. Some results are limits rather than exact numbers.

The labels stand for the following.
B1: PhoQ; a variant is named by its letters at X, in order, P23837 (parent)
chain: MKKLLRLFFPLSLRVRFLLATAAVVLVLSLAYGMVALIGYSVSFDKTTFRLLRGESNLFYTLAKWENNKLHVELPENIDKQSPTMTLIYDENGQLLWAQRDVPWLMKMIQPDWLKSNGFHEIEADVNDTSLLLSGDHSIQQQLQEVREDDDDAEMTHSVAVNVYPATSRMPKLTIVVVDTIPVELKSSYMVWSWFIYVLSANLLLVIPLLWVAAWWSLRPIEALAKEVRELEEHNRELLNPATTRELTSLVRNLNRLLKSERERYDKYRTTLTDLTHSLKTPLXXLQXXLRSLRSEKMSVSDAEPVMLEQISRISQQIGYYLHRASMRGGTLLSRELHPVAPLLDNLTSALNKVYQRKGVNISLDISPEISFVGEQNDFVEVMGNVLDNACKYCLEFVEISARQTDEHLYIVVEDDGPGIPLSKREVIFDRGQRVDTLRPGQGVGLAVAREITEQYEGKIVAGESMLGGARMEVIFGRQHSAPKDE

In the experiment the parent is B1. Nature of the experiment: enrichment ratio after two sorts for PhoP signalling (ratio (wild type AVST 3.29)); higher = more functional. The settings on record: with PhoP (E. coli).
For GNNL, the enrichment ratio was 2.95.
For GNCL the value was 18.1; for YSKR, at most 0.25; for RNAK, at most 0.25.
For GHTM the value was at most 0.25; for ANTM, 44.
The result for ATTI reads 13.7; that for ATPM, 0.758.
As to KKTM, the enrichment ratio is at most 0.25.
Take ATTA: the enrichment ratio was at most 0.25.
The result for ADTM reads at most 0.25; that for ATTK, 10.4; that for GNTM, 1.94.
The result for ATWM reads at most 0.25; that for AITM, 23.3.
For ATTM the value was 16.6.
GVVP: the enrichment ratio is at most 0.25.
The result for QMYN reads at most 0.25; that for EFPL, at most 0.25.
The result for KIKD reads at most 0.25; that for EALR, at most 0.25.
The result for FKYT reads at most 0.25; that for VDAS, at most 0.25; that for EAHV, at most 0.25.
For the variant NFSK, the enrichment ratio is at most 0.25.
For DNFH the value was at most 0.25.
For QRWF the value was at most 0.25; for HKWF, at most 0.25.
The result for KSWF reads at most 0.25; that for FQWF, at most 0.25.
Turning to QGWF, the enrichment ratio was 18.8.
For the variant QPWF, the enrichment ratio was at most 0.25.
For FFWF, the enrichment ratio is at most 0.25.
QKWF: the enrichment ratio stood at 12.7.
For TKWF the value was 13.4; for VAKP, at most 0.25.
The result for YQPA reads at most 0.25; that for LESI, at most 0.25.
For MTAV the value was 7.37; for AMKH, at most 0.25.
VGAQ: the enrichment ratio is at most 0.25.
On to RNKK, for which the enrichment ratio is at most 0.25.
The result for WHKS reads at most 0.25; that for HTKL, at most 0.25.
The result for TMNS reads 7.25.
For TMNT the value was 11.9; for TMGD, 3.55.
TMKT: the enrichment ratio was at most 0.25.
For DMNA the value was at most 0.25; for TMND, 21.9; for TMTD, at most 0.25.
For TMPT the value was at most 0.25.
The result for TMNA reads 24.8; that for TMNI, 3.75.
With NMNA, the enrichment ratio is at most 0.25.
The result for TMAT reads 11.2; that for AFCP, at most 0.25; that for QIMN, at most 0.25.
The result for YLAK reads at most 0.25; that for NTVM, at most 0.25.
On to PIIP, for which the enrichment ratio was at most 0.25.
For IRSI the value was at most 0.25; for NCPV, at most 0.25.
In the case of LVVW, the enrichment ratio was at most 0.25.
For WDPT the value was at most 0.25; for YRQK, at most 0.25; for TMNG, 10.4.
For TMNN the value was 34; for TMHG, 13.3.
For NMNN the value was at most 0.25.
For TMNF, the enrichment ratio is 14.7.
For TMHK the value was at most 0.25; for KMNF, at most 0.25; for NNNF, at most 0.25.
The result for TMNL reads 5.04; that for DTAT, at most 0.25; that for HKAG, at most 0.25.
For YDNA the value was at most 0.25.
For the variant YEKP, the enrichment ratio is at most 0.25.
For MQFM the value was 12.3.
The result for SQHY reads at most 0.25.
For MQFD the value was 14.7; for MQHF, at most 0.25; for MQHY, 12.6.
As for MQFY, the enrichment ratio is at most 0.25.
For MQGD the value was at most 0.25.
For QQHY the value was 21.2; for MQFA, at most 0.25; for KQFM, at most 0.25.
With MQPI, the enrichment ratio is at most 0.25.
The result for QHHY reads at most 0.25.
Turning to SYVF, the enrichment ratio was determined as 0.277.
The result for YEDQ reads at most 0.25; that for WFMA, at most 0.25; that for HCRL, at most 0.25.
In the case of RTQY, the enrichment ratio was at most 0.25.
For VMWE the value was at most 0.25; for AGDA, at most 0.25.
The result for MQWM reads 14.1.
The result for MQGM reads at most 0.25.
As to MQWI, the enrichment ratio was 14.4.
With MQFS, the enrichment ratio was 3.3.
The result for MQAE reads at most 0.25.
For MQSK the value was at most 0.25.
The result for MQRM reads at most 0.25.
For MQRA, the enrichment ratio was at most 0.25.
For MQRV the value was at most 0.25; for MQAV, 18.4.
For MQFE the value was at most 0.25.
MQFQ: the enrichment ratio was 11.9.
Take YMRM: the enrichment ratio was at most 0.25.
For TCKP the value was at most 0.25; for RKYE, at most 0.25; for RKAI, at most 0.25.
The result for SLME reads 2.88; that for HFYE, at most 0.25.
For GSHY the value was at most 0.25; for QNET, at most 0.25.
For QCSY, the enrichment ratio is at most 0.25.
In the case of EMSY, the enrichment ratio is at most 0.25.
Regarding GCLP, the enrichment ratio came out at 0.401.
The result for LLKQ reads at most 0.25.
The result for RVRE reads at most 0.25; that for VVHP, at most 0.25; that for KLMQ, at most 0.25.
For VVMQ the value was 13.3; for SYMQ, at most 0.25.
In the case of VYMQ, the enrichment ratio was at most 0.25.
For SLMQ the value was 11.8; for FSMQ, 3.93; for SIMQ, 33.3.
For SSMQ the value was 11.5.
On to TLMQ, for which the enrichment ratio was at most 0.25.
For SRMQ the value was at most 0.25.
Turning to KYMQ, the enrichment ratio was at most 0.25.
For LNVR the value was at most 0.25.
For KVQP the value was at most 0.25; for FGEF, at most 0.25; for ATMQ, 3.23.
For PWPQ the value was at most 0.25.
Consider PECM, for which the enrichment ratio was at most 0.25.
Consider VWYR, for which the enrichment ratio was at most 0.25.
The result for SQMQ reads 7.7; that for NSMQ, at most 0.25.
For STMQ the value was 12; for TSMQ, 13.9; for KSMQ, at most 0.25.
The result for SWMQ reads at most 0.25; that for RQGA, at most 0.25; that for FECY, at most 0.25.
KYKH: the enrichment ratio was at most 0.25.
For YIRN the value was at most 0.25; for FEWK, at most 0.25.
